# Data published in PubChem BioAssay (NCATS).
# Inconclusive results are not listed. Active and inactive are the calls of the source. Unless noted, the call rests on the fitted dose curve; in most records, active means well fitted curve in the direction sought with a large enough effect; inconclusive means small, poorly fitted or top-dose-only effect, or another doubt; inactive means no such curve, though single readings can be large; an effect the other way counts as inactive or inconclusive.
# Key:
# [1] = Confirmation and Secondary Assay for Modulators of Hemoglobin Beta Chain Splicing at IVS2 654 locus (AID 910);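 further: HeLa cells stably carrying EGFP split by mutant beta-globin IVS2-654 intron; % of control where 0% means no effect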
# Summary of the method: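 HeLa cells stably expressing EGFP interrupted by β-globin IVS2-654 intron, seeded overnight in Opti-MEM/2% FCS, then treated 2 days at 37 °C. Restored splicing read as total peak GFP intensity per well by laser scanning cytometry (488 nm excitation, 500–520 nm emission); 500 nM antisense PNA as control.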
# [2] = qHTS Assay for Lipid Storage Modulators (AID 1519; calls by dose curve; on activity change, negative = inhibition: on the % scale 0 is the no-effect control and ±100 the full control effect); details: Drosophila S3 cells, BODIPY lipid droplet/cell ratio, laser cytometry, cells loaded with oleic acid
# Summary of the method: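 Cells seeded at 5,000 per well were treated with compounds over a concentration series and loaded with oleic acid (400 uM, as added). Lipid droplet fluorescence (488 nm excitation, 500-530 nm channel) was read by laser-scanning cytometry and normalized to 20 uM Triacsin C.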
# [3] = target: Cytochrome P450 3A4 (Homo sapiens) (UniProt P08684); assay: qHTS Assay for Inhibitors and Substrates of Cytochrome P450 3A4 (AID 884); further: nearly all actives have a fitted effect of over 50% in size; further: potency means the concentration at half of the fitted maximal effect; on activity change, negative = inhibition: on the % scale 0 is the no-effect control and ±100 the full control effect
# Summary of the method: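 20 nM human CYP3A4 with 25 uM Luciferin-PPXE (at KM) in 200 mM KPO4, preincubated 10 min with compound; NADPH regeneration started a 60 min RT reaction. Luciferin detected by luminescence, normalized to 57 uM ketoconazole as full inhibition.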
# [4] = Confirmation and Secondary Assay for Modulators of Hemoglobin Beta Chain Splicing at IVS2 705 locus (AID 930);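 further: HeLa cells stably expressing the EGFP-705 splicing reporter; GFP fluorescence per well restored by corrected splicing of the IVS2-705 intron in EGFP; % of control where 0% means no effect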
# Summary of the method: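 Assay measures total GFP intensity per well in HeLa EGFP-705 cells after 2 days with compound; mis-splicing normally truncates EGFP, so fluorescence indicates corrected splicing.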
# [5] = target: Cytochrome P450 2C9 (Homo sapiens) (UniProt P11712); assay: qHTS Assay for Inhibitors and Substrates of Cytochrome P450 2C9 (AID 883); further: potency means the concentration at half of the fitted maximal effect; nearly all actives have a fitted effect of over 60% in size
# Summary of the method: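 Human CYP2C9 (10nM) with Luciferin-H at 100uM (its KM) in 25mM KPO4; compound preincubated 10 min at 37C, then NADPH regeneration for 60 min at 37C. Luciferin read by luminescence after detection reagent; normalized to 57uM sulphaphenazole as full inhibition.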
# [6] = target: Cytochrome P450 3A4 (Homo sapiens) (UniProt P08684); assay: qHTS Assay for Activators of Cytochrome P450 3A4 (AID 885); further: nearly all actives have a fitted effect of over 65% in size
# Summary of the method: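 Steps: enzyme/substrate mix dispensed; compound added, 10 min RT; NADPH regeneration solution added, 60 min RT; luciferin detection buffer stops reaction; 20 min later luminescence measured.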
# [7] = target: Cytochrome P450 2C19 (Homo sapiens) (UniProt P33261); assay: qHTS Assay for Inhibitors and Substrates of Cytochrome P450 2C19 (AID 899); further: potency means the concentration at half of the fitted maximal effect; nearly all actives have a fitted effect of over 60% in size
# Summary of the method: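 5 nM human CYP2C19 with 10uM Luciferin-H EGE (at KM) in 50mM KPO4, compound preincubated 10 min at 37C, then NADPH regeneration for 60 min at 37C. Luciferin read by luminescence after detection reagent; normalized to 57uM ketoconazole as full inhibition.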
# [8] = target: Alpha-galactosidase (Coffea arabica) (UniProt Q42656); assay: Counterscreen for Glucocerebrosidase Inhibitors: qHTS Assay for Coffee Bean alpha-Galactosidase at pH 4.5 (AID 957);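 further: plate controls were enzyme alone for no effect and no enzyme for full effect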
# Summary of the method: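 AC50 values derive from Hill-equation modeling of concentration-response data, normalized to no-enzyme and full-activity controls. The pH 4.5 citrate assay used 2 nM coffee bean enzyme and 80 uM fluorogenic substrate for 20 min.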
# [9] = target: Alpha-galactosidase (Coffea arabica) (UniProt Q42656); assay: Counterscreen for Glucocerebrosidase Inhibitors: qHTS Assay for Coffee Bean alpha-Galactosidase at pH 5.9 (AID 998);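 further: plate controls were uninhibited enzyme for no effect and no-enzyme basal signal for full effect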
# Summary of the method: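 Green coffee bean enzyme (2 nM) with 4-methylumbelliferyl alpha-D-galactopyranoside (80 uM) in 50 mM citric acid, 0.005% Tween-20, pH 5.9, 20 min at room temperature; compounds 0.7 nM–77 uM. Stopped at pH 10, fluorescence Ex365/Em440; Hill-fit AC50.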
# [10] = measured here: cell count channel max response
# [11] = measured here: lipid channel max response
# Cytochrome P450 3A4 (Homo sapiens), sequence (P08684 whole entry, looked up): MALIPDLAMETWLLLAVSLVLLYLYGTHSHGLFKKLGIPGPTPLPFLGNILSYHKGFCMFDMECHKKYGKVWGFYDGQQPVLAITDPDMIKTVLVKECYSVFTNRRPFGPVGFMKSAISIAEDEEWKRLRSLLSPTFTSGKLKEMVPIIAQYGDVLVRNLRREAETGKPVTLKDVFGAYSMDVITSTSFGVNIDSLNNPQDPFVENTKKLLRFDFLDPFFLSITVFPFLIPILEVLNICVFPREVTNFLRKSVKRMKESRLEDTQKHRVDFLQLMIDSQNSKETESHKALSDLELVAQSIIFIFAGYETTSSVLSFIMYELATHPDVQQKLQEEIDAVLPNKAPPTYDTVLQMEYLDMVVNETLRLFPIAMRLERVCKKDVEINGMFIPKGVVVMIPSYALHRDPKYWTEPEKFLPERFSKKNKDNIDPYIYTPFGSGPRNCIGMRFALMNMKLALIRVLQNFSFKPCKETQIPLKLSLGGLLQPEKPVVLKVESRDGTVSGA
# Alpha-galactosidase (Coffea arabica), sequence (Q42656 whole entry, looked up): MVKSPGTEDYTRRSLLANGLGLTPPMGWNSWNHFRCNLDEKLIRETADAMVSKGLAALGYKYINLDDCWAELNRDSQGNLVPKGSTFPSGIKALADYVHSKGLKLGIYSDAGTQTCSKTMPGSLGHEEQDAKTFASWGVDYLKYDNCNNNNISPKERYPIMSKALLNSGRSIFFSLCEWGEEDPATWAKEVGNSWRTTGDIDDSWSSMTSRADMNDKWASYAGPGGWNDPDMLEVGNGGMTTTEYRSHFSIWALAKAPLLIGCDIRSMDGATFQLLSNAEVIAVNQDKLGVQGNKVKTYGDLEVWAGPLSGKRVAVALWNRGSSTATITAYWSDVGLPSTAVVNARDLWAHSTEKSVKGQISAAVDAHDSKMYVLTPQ
# Cytochrome P450 2C9 (Homo sapiens), sequence (P11712 whole entry, looked up): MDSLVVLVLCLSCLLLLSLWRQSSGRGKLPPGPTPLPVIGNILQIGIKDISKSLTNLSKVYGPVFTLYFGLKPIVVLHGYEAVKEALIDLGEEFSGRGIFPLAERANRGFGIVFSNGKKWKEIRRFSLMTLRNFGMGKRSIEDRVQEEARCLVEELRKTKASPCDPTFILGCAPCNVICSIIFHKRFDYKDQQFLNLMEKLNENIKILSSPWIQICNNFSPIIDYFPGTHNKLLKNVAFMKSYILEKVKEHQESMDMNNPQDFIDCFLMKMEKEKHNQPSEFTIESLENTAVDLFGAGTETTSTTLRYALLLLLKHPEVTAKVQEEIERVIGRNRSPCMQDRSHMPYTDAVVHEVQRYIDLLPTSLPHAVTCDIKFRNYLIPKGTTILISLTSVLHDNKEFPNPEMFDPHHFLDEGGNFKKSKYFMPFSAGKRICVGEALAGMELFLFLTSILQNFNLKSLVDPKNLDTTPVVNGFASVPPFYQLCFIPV
# Cytochrome P450 2C19 (Homo sapiens), sequence (P33261 whole entry, looked up): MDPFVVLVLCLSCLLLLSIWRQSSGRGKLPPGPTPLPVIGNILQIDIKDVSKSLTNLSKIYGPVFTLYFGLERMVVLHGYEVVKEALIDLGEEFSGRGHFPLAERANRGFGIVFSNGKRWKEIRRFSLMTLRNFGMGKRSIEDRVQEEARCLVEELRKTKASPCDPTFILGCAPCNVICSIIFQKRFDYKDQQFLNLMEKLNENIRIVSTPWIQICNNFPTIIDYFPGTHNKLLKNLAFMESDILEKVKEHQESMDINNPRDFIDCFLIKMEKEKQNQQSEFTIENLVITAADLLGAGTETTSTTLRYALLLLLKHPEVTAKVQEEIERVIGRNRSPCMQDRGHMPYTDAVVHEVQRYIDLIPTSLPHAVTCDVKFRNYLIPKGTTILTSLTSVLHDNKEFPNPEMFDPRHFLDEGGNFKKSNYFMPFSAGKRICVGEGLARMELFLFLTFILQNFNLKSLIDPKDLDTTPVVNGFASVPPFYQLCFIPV
structure (smiles),measurement,setting,value
C[C@@]12CCC3C(CC[C@@H]4CC(O)CC[C@@]34C)C1CCC2O (stereo not given in full),Potency,[1],inactive
same,"activity change, negative = inhibition",[2]; at 57.5 µM (top of the series),5.33% (inactive)
same,max response,[2]; [10],18.2%
same,max response,[2]; [11],26%
CCCCCCC(C)OC(=O)COc1ccc(Cl)cc1Cl (stereo not given),Potency,[3],inactive
same,Potency,[1],inactive
same,"activity change, negative = inhibition",[2]; at 57.5 µM (top of the series),1.06% (inactive)
same,max response,[2]; [10],1.5%
same,max response,[2]; [11],2.82%
CCC(C)C(=O)OC1C(O)C2C(CN3CC(C)CCC3[C@]2(C)O)C2C[C@]34O[C@@]5(O)C(OC(=O)C(C)(O)CC)CCC3(C)C5C(OC(C)=O)C(OC(C)=O)C4[C@@]21O (stereo not given in full),Potency,[3],inactive
same,Potency,[4],inactive
same,"activity change, negative = inhibition",[2]; at 57.5 µM (top of the series),3.69% (inactive)
same,max response,[2]; [10],17.1%
same,max response,[2]; [11],25.4%
COc1cc(CNC(=O)CCCC/C=C\C(C)C)ccc1O,Potency,[5],3.98 µM (active)
same,Potency,[3],7.94 µM (active)
same,Potency,[6],inactive
same,Potency,[7],10 µM (active)
same,"activity change, negative = inhibition",[2]; at 25.7 µM (top of the series),-6.95% (inactive)
same,max response,[2]; [10],-15.8%
same,max response,[2]; [11],-21%
Oc1ccc2c3c1OC1C(O)CC[C@]4(O)C(C2)N(CC2CCC2)CC[C@]314 (stereo not given in full),Potency,[1],inactive
same,Potency,[4],inactive
same,"activity change, negative = inhibition",[2]; at 57.5 µM (top of the series),-5.68% (inactive)
same,max response,[2]; [10],13.5%
same,max response,[2]; [11],9.11%
CC(=O)OC1CC2C(C)(C)C(O)C=C[C@@]2(C)C2CC[C@]3(C)C(=CC(=O)OC3c3ccoc3)[C@]12C (stereo not given in full),Potency,[6],inactive
same,Potency,[1],inactive
same,Potency,[4],inactive
same,"activity change, negative = inhibition",[2]; at 57.5 µM (top of the series),6.31% (inactive)
same,max response,[2]; [10],-2.89%
same,max response,[2]; [11],6.06%
NC(CO)Cc1ccccc1 (stereo not given),Potency,[3],inactive
same,Potency,[1],inactive
same,Potency,[4],inactive
same,"activity change, negative = inhibition",[2]; at 57.5 µM (top of the series),8.6% (inactive)
same,max response,[2]; [10],17.3%
same,max response,[2]; [11],29%
CC1(C)C(=O)C=C[C@@]2(C)C1CC(O)[C@]1(C)C2CC[C@@]2(C)C(c3ccoc3)OC(=O)C3O[C@]312 (stereo not given in full),Potency,[6],inactive
same,Potency,[1],inactive
same,Potency,[4],inactive
same,"activity change, negative = inhibition",[2]; at 57.5 µM (top of the series),-4.48% (inactive)
same,max response,[2]; [10],13.8%
same,max response,[2]; [11],11.5%
COc1cc([C@H]2c3cc4c(cc3[C@@H](O)[C@@H]3COC(=O)[C@H]23)OCO4)cc(OC)c1OC,Potency,[5],1.26 µM (active)
same,outcome,[8],inactive
same,outcome,[9],inactive
same,"activity change, negative = inhibition",[2]; at 25.7 µM (top of the series),-6.44% (inactive)
same,max response,[2]; [10],-10.2%
same,max response,[2]; [11],-15%
S=C=NCc1ccccc1,Potency,[3],25.1 µM (active)
same,Potency,[6],inactive
same,Potency,[1],inactive
same,Potency,[4],inactive
same,"activity change, negative = inhibition",[2]; at 57.5 µM (top of the series),4.36% (inactive)
same,max response,[2]; [10],-6.33%
same,max response,[2]; [11],0.435%
CC(=O)OC1CC[C@@]2(C)C3CC[C@]4(C)C(=O)CCC4C3CC[C@H]2C1 (stereo not given in full),Potency,[3],inactive
same,Potency,[1],inactive
same,Potency,[4],inactive
same,"activity change, negative = inhibition",[2]; at 57.5 µM (top of the series),-0.903% (inactive)
same,max response,[2]; [10],-8.94%
same,max response,[2]; [11],-14.8%
CC1CC(O)[C@]2(O)[C@]13CC(=O)OC[C@@]2(C)[C@@](C)(O)C(=O)C3 (stereo not given in full),Potency,[6],inactive
same,Potency,[1],inactive
same,Potency,[4],inactive
same,"activity change, negative = inhibition",[2]; at 57.5 µM (top of the series),1.46% (inactive)
same,max response,[2]; [10],13.4%
same,max response,[2]; [11],16.3%
CC1(C)C(=O)C=C[C@@]2(C)C1=C(O)C(=O)[C@@]1(C)C2CC[C@@]2(C)C(c3ccoc3)C[C@H]3O[C@@]321 (stereo not given in full),Potency,[3],0.501 µM (active)
same,Potency,[6],inactive
same,Potency,[1],inactive
same,"activity change, negative = inhibition",[2]; at 57.5 µM (top of the series),0.256% (inactive)
same,max response,[2]; [10],0.732%
same,max response,[2]; [11],3.61%
